Results: PubChem BioAssay (EPA / NIEHS)
Values joined by “and” are separate entries in the source; they are usually repeats but may differ in a detail not shown here. Identical values can stand only once. The source holds several records for some structures; these can differ, active in one and inactive in another. Active and inactive are the calls of the source. How the source made its calls: active means hit-call score of the fitted dose curve at least 0.9, where 1 is the maximum; inactive means score below 0.9.

What was measured:
[1] = APR_HepG2_CellLoss_72hr: Apredica 72-hour HepG2 Assay for Cell Loss (AID 2282915); conditions: high-content imaging
Procedure, shortened: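 HepG2 cells were exposed for 72 hr to compounds at 0.39–200 uM (ten concentrations, duplicate) in 0.5% v/v final DMSO. Nuclei were stained with Hoechst 33342 after 3.7% formaldehyde fixation, imaged at 20x, and counted; fits bidirectional versus DMSO.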

[2] = APR_HepG2_P-H2AX_72hr: Apredica 72-hour HepG2 Assay for H2AX Phosphorylation (AID 2282916); conditions: imaging, actives raise or lower the signal;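 further: phospho-histone H2A.x immunostain intensity per cell marking DNA damage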
Procedure, shortened: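 Phospho-H2A.x imaging endpoint in HepG2 after 72 hr compound exposure (0.39–200 uM, duplicate wells). Activity derived by bidirectional curve fitting with DMSO as baseline.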

[3] = APR_HepG2_MitoMembPot_72hr: Apredica 72-hour HepG2 Assay for Mitochondrial Membrane Potential (AID 2282917); conditions: imaging, actives raise or lower the signal
Procedure, shortened: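 HepG2 cells exposed 72 h to compounds at 0.39–200 uM (0.5% v/v DMSO, duplicates); MitoTracker Red CMXRos 250 nM loaded 30 min before 3.7% formaldehyde fixation, imaged by HCS fluorescence. Bidirectional fit versus DMSO.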

[4] = APR_HepG2_MitoticArrest_72hr: Apredica 72-hour HepG2 Assay for Mitotic Arrest (AID 2282918); conditions: high-content imaging, actives raise or lower the signal
Procedure, shortened: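 HepG2, 72 hr exposure, 0.39–200 uM in duplicate, 0.5% v/v DMSO final. Formaldehyde-fixed, Triton-permeabilized, anti-phospho-histone H3/FITC plus Hoechst. ArrayScan imaging at 20x; curves fit bidirectionally against DMSO baseline.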

[5] = APR_HepG2_MicrotubuleCSK_72hr: Apredica 72-hour HepG2 Assay for Microtubule CSK Stabilty (AID 2282919); conditions: HepG2 microtubule cytoskeleton, high-content imaging, actives raise or lower the signal
Procedure, shortened: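 Ten-point dosing (0.39–200 uM, 0.5% DMSO) of HepG2 for 72 hr, with taxol as the cytoskeletal positive control. The cells were formaldehyde-fixed and then stained with alpha-tubulin/Cy5 and Hoechst. Imaging at 20x used a −2 um Z offset for tubulin.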

[6] = APR_HepG2_P-H2AX_24hr: Apredica 24-hour HepG2 Assay for H2AX Phosphorylation (AID 2282920); conditions: high-content imaging, actives raise or lower the signal
Procedure, shortened: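 HCS fluorescence imaging of phospho-H2A.x immunostain (with Hoechst 33342 nuclear counterstain) in HepG2 after 24 hr compound exposure; 10 concentrations, 0.39–200 uM, duplicate wells, 0.5% v/v DMSO. Gain or loss of signal fitted relative to DMSO baseline.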

[7] = APR_HepG2_StressKinase_72hr: Apredica 72-hour HepG2 Assay for Stress Kinase (AID 2282921); conditions: HepG2 stress kinase (phospho-c-Jun) imaging, actives raise or lower the signal
Procedure, shortened: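 Stress kinase signal reflects nuclear phospho-c-Jun staining in fixed, permeabilized cells exposed 72 h to compound at 0.39–200 uM; DMSO-normalized, fitted for increases or decreases.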

[8] = APR_HepG2_StressKinase_24hr: Apredica 24-hour HepG2 Assay for Stress Kinase (AID 2282922); conditions: HepG2 stress kinase (phospho-c-Jun) imaging, actives raise or lower the signal
Procedure, shortened: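 After 24 hr compound treatment (up to 200 uM, final DMSO 0.5% v/v), HepG2 cells are fixed and multiplex-labeled; phospho-c-Jun intensity is captured by high-content fluorescence imaging and analyzed relative to DMSO.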

[9] = APR_HepG2_MitoMass_72hr: Apredica 72-hour HepG2 Assay for Mitochondrial Mass (AID 2282924); conditions: high-content imaging, actives raise or lower the signal;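 further: MitoTracker Red CMXRos stain intensity per cell imaged as mitochondrial mass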
Procedure, shortened: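 Steps: treat HepG2 72 hr (0.39–200 uM, duplicate wells); load MitoTracker Red CMXRos, 250 nM, 30 min; fix with 3.7% formaldehyde, permeabilise with 0.5% Triton X-100; capture images, nuclei via Hoechst 33342; fit bidirectionally against DMSO.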

[10] = APR_HepG2_NuclearSize_72hr: Apredica 72-hour HepG2 Assay for Nuclear Size (AID 2282925); conditions: high-content imaging, actives raise or lower the signal
Procedure, shortened: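 Compounds (0.39–200 uM, final DMSO 0.5%) were applied to HepG2 for 72 hr. Cells were then formaldehyde-fixed, permeabilized and labelled with Hoechst 33342. Nuclear diameter was quantified from six images per well.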

[11] = ATG_CRE_CIS: Attagene CIS-FACTORIAL HepG2 Assay for human cAMP Responsive Element (CRE) binding protein 3 (AID 2282926); conditions: HepG2 CRE cis-reporter, Attagene multiplexed mRNA; actives raise or lower the signal
Procedure, shortened: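 Readout: fluorescently labelled reporter transcripts resolved by capillary electrophoresis after RT-PCR, taken 24 h post-dosing in transfected HepG2. Endogenous transcription factor activity drives each cis-element reporter; gain or loss of signal fitted relative to DMSO control.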

[12] = molecular target: CCAAT/enhancer-binding protein beta (Homo sapiens) (UniProt P17676); assay: ATG_C_EBP_CIS: Attagene CIS-FACTORIAL HepG2 Assay for human CCAAT/Enhancer Binding Protein (C/EBP) beta (AID 2282927); conditions: HepG2 Attagene cis-factorial transcription factor reporter; actives raise or lower the signal
Procedure, shortened: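 Following a 24 h incubation with test chemical, transfected HepG2 cells yielded RNA whose reporter transcripts were quantified by RT-PCR and fluorescent capillary electrophoresis, with DMSO serving as baseline for bidirectional fitting.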

[13] = ATG_CMV_CIS: Attagene CIS-FACTORIAL HepG2 Assay for human CMV (Internal Marker) (AID 2282928); conditions: HepG2 CMV promoter reporter, transcription factor profiling; actives raise or lower the signal;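 further: endpoint acts as a background internal control marker rather than a target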
Procedure, shortened: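 Reporter transcripts from transfected HepG2 cells are isolated after 24 h of chemical dosing, reverse-transcribed and amplified. Fragments labeled with 6-FAM are cut with HpaI and quantified by capillary electrophoresis; DMSO defines baseline.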

[14] = ATG_DR4_LXR_CIS: Attagene CIS-FACTORIAL HepG2 Assay for human Liver X Receptor (LXR), DR4 submotif (AID 2282929); conditions: HepG2 Attagene DR4 cis-reporter, mRNA transcription; actives raise or lower the signal
Procedure, shortened: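 Endogenous factor activity at a DR4 cis-element is read as reporter mRNA in transiently transfected HepG2 cells. Exposure lasts 24 h; transcripts are amplified, fluorescently labelled and sized by capillary electrophoresis, with DMSO as baseline.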

[15] = molecular target: Aryl hydrocarbon receptor (Homo sapiens) (UniProt P35869); assay: ATG_Ahr_CIS: Attagene CIS-FACTORIAL HepG2 Assay for human Aryl Hydrocarbon Receptor (Ahr) (AID 2282930); conditions: HepG2 AhR cis-factorial reporter transcription; actives raise or lower the signal
Procedure, shortened: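 Values derive from bidirectional fitting against DMSO negative control. Underlying signal: cis-element reporter mRNA in transiently transfected HepG2, harvested 24 h post-dose and measured by RT-PCR plus capillary electrophoresis.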

[16] = ATG_AP_1_CIS: Attagene CIS-FACTORIAL HepG2 Assay for human Activator Protein 1 (AP-1) (AID 2282931); conditions: HepG2 Attagene cis-factorial AP-1 reporter mRNA; actives raise or lower the signal
Procedure, shortened: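 Fluorescence of labelled PCR fragments separated by capillary electrophoresis gives reporter mRNA levels. HepG2 with transfected cis-regulated reporter units, 24 h exposure; DMSO serves as baseline for bidirectional curve fits.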

[17] = ATG_AP_2_CIS: Attagene CIS-FACTORIAL HepG2 Assay for human Activator Protein 2 (AP-2) (AID 2282932); conditions: HepG2 AP-2 cis-reporter, Attagene transcription factor profiling; actives raise or lower the signal
Procedure, shortened: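 Assay in transfected HepG2 with promoter-regulated reporters, 24 h incubation after dosing. Signal is reporter mRNA fluorescence (RT-PCR, capillary electrophoresis), analysed for both increases and decreases relative to DMSO controls.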

[18] = ATG_BRE_CIS: Attagene CIS-FACTORIAL HepG2 Assay for human Bone Morphogenetic Protein (BMP) Response Element (BRE) (AID 2282933); conditions: HepG2 BMP response element reporter, Attagene transcription factor profiling; actives raise or lower the signal
Procedure, shortened: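 A HepG2 multiplex reporter system measured inducible reporter mRNA 24 h post-dosing. Detection: RT-PCR, 6-FAM primer extension, HpaI digestion, capillary electrophoresis. Activity fitted bidirectionally relative to DMSO.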

[19] = molecular target: Retinoic acid receptor alpha (Homo sapiens) (UniProt P10276); assay: ATG_DR5_RAR_CIS: Attagene CIS-FACTORIAL HepG2 Assay for human Retinoic Acid Receptor Alpha (RARE), DR5 submotif (AID 2282934); conditions: HepG2 Attagene cis-factorial RARE DR5 reporter, mRNA; actives raise or lower the signal;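 on AC50: reporter responds to endogenous RAR alpha beta and gamma in HepG2 not RARA alone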
Procedure, shortened: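 Endpoint fitted in both directions relative to DMSO as negative control. It reflects DR5 cis-element reporter mRNA induction in transiently transfected HepG2 cells, measured 24 h after dosing through RT-PCR and fluorescent capillary electrophoresis.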

[20] = APR_HepG2_p53Act_72hr: Apredica 72-hour HepG2 Assay for p53 Activation (AID 2282923); conditions: high-content imaging, actives raise or lower the signal;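 further: average cellular p53 protein immunofluorescence intensity in HepG2 cells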
Procedure, shortened: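 Fixed-cell p53 staining (sheep primary, Cy5 secondary) measured by fluorescence imaging following 72 hr treatment at 0.39–200 uM in 0.5% DMSO; DMSO served as negative control and baseline.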

CCAAT/enhancer-binding protein beta (Homo sapiens), sequence (P17676 whole entry, looked up): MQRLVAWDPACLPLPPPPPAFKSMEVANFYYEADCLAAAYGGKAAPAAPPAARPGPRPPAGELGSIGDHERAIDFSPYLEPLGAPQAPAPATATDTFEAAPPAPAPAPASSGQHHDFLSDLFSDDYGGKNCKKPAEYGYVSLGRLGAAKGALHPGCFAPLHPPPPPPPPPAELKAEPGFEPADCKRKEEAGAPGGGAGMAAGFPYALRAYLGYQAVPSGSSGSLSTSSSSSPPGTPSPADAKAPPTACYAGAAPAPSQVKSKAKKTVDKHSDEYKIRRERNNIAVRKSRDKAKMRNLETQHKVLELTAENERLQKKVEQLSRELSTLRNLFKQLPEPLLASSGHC
Retinoic acid receptor alpha (Homo sapiens), sequence (P10276 whole entry, looked up): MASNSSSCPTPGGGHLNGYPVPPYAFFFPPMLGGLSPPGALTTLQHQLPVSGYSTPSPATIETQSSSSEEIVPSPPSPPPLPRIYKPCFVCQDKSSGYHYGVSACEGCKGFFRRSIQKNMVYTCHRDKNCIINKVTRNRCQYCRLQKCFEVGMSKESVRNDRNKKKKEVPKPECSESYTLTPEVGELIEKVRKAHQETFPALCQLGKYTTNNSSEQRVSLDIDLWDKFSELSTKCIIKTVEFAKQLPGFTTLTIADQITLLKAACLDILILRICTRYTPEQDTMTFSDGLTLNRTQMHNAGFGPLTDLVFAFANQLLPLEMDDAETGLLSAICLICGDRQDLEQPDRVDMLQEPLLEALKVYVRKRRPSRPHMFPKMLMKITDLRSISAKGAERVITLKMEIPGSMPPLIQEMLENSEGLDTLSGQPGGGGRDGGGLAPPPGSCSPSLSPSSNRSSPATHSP
Aryl hydrocarbon receptor (Homo sapiens), sequence (P35869 whole entry, looked up): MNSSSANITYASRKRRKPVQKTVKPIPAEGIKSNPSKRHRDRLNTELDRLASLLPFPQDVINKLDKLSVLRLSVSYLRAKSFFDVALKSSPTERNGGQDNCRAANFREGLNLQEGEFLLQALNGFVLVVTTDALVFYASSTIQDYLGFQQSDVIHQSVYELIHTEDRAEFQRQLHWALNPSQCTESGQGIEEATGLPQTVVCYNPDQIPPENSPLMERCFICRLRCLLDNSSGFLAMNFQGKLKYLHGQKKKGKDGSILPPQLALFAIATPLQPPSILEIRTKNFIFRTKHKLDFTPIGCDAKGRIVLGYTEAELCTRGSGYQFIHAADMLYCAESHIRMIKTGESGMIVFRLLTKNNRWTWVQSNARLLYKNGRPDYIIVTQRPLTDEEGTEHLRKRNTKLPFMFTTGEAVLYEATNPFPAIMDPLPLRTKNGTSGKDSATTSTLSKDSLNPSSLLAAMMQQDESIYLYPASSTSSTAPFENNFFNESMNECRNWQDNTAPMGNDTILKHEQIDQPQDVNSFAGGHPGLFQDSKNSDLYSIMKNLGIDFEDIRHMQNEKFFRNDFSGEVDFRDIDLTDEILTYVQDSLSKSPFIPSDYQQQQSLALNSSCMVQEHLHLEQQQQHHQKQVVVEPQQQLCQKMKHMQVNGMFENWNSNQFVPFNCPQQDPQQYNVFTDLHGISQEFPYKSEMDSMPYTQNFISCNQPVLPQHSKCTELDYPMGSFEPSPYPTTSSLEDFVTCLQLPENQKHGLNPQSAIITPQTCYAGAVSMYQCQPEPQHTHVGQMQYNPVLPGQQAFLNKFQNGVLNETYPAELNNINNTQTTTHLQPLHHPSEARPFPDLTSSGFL

SMILES: CCCN(CCC)c1c([N+](=O)[O-])cc(S(N)(=O)=O)cc1[N+](=O)[O-]
- AC50 [1]: 38.6 µM (active) and 39.2 µM (active) and 46.7 µM (active)
- outcome [1]: inactive
- AC50 [2]: 128 µM (active) and 34.6 µM (active)
- outcome [2]: inactive
- outcome [3]: inactive
- AC50 [4]: 34 µM (active) and 82.3 µM (active)
- outcome [4]: inactive
- outcome [5]: inactive
- AC50 [6]: 31.7 µM (active) and 35.9 µM (active)
- outcome [6]: inactive
- AC50 [7]: 54.4 µM (active)
- outcome [7]: inactive
- AC50 [8]: 116 µM (active)
- outcome [8]: inactive
- AC50 [9]: 94.8 µM (active)
- outcome [9]: inactive
- outcome [10]: inactive
- outcome [11]: inactive
- outcome [12]: inactive
- outcome [13]: inactive
- AC50 [14]: 4.79 µM (active) and 11.1 µM (active)
- outcome [14]: inactive
- outcome [15]: inactive
- outcome [16]: inactive
- outcome [17]: inactive
- outcome [18]: inactive
- AC50 [19]: 1.22 µM (active) and 1.19 µM (active)
- outcome [19]: inactive

SMILES: CCNc1nc(Cl)nc(NC(C)C)n1
- outcome [1]: inactive
- outcome [2]: inactive
- outcome [3]: inactive
- outcome [4]: inactive
- outcome [5]: inactive
- outcome [6]: inactive
- outcome [7]: inactive
- outcome [8]: inactive
- outcome [20]: inactive
- outcome [9]: inactive
- outcome [10]: inactive
- outcome [11]: inactive
- outcome [12]: inactive
- outcome [13]: inactive
- outcome [14]: inactive
- outcome [15]: inactive
- outcome [16]: inactive
- outcome [17]: inactive
- outcome [18]: inactive

SMILES: N#Cc1nn(-c2c(Cl)cc(C(F)(F)F)cc2Cl)c(N)c1S(=O)C(F)(F)F (configuration not stated)
- AC50 [1]: 63.1 µM (active)
- AC50 [2]: 34.9 µM (active)
- outcome [3]: inactive
- outcome [4]: inactive
- AC50 [5]: 179 µM (active)
- AC50 [6]: 107 µM (active)
- AC50 [7]: 105 µM (active)
- outcome [8]: inactive
- outcome [20]: inactive
- outcome [9]: inactive
- outcome [10]: inactive
- AC50 [11]: 17.5 µM (active)
- outcome [11]: inactive
- AC50 [12]: 18.1 µM (active)
- outcome [12]: inactive
- outcome [13]: inactive
- AC50 [14]: 50.5 µM (active)
- outcome [14]: inactive
- outcome [15]: inactive
- AC50 [16]: 9.67 µM (active)
- outcome [16]: inactive
- outcome [17]: inactive
- AC50 [18]: 24.8 µM (active)
- outcome [18]: inactive
- AC50 [19]: 7.78 µM (active)
- outcome [19]: inactive

SMILES: COc1cnc(OC)n2nc(NS(=O)(=O)c3c(OCC(F)F)cccc3C(F)(F)F)nc12
- outcome [1]: inactive
- outcome [2]: inactive
- outcome [3]: inactive
- outcome [4]: inactive
- outcome [5]: inactive
- outcome [6]: inactive
- outcome [7]: inactive
- outcome [8]: inactive
- outcome [20]: inactive
- outcome [9]: inactive
- outcome [10]: inactive
- outcome [11]: inactive
- outcome [12]: inactive
- outcome [13]: inactive
- outcome [14]: inactive
- outcome [15]: inactive
- outcome [16]: inactive
- outcome [17]: inactive
- outcome [18]: inactive
